IL1B secr inh: qHTS for Inhibitors of Inflammasome Signaling: IL-1-beta AlphaLISA Primary Screen; THP-1 LPS/ATP IL-1B secretion, AlphaLISA, 16 h; active compounds read low; AID 743279, 2014; activity change, % at 57.5 µM; 360,000 compounds, 4.7% hits; in the data active means activity change below about -50%; inconclusive means mostly about -30% to -49%
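Secreted IL-1B measured by AlphaLISA bead assay after 16 h compound exposure of THP-1 cells; compounds (final up to 57.5 uM) added 1 h before LPS (250 ng/mL) and ATP (1.25 mM) stimulation; lower signal means less secretion.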
TDP1 cell CPT: qHTS for Inhibitors of human tyrosyl-DNA phosphodiesterase 1 (TDP1): qHTS in cells in presence of CPT; chicken DT40 Tdp1-/-;hTDP1 cells + 20 nM CPT, ATP luminescence, 48 h; Potency, µM (highest dose often 46.2 µM), most hits filed as inhibitors; 420,000 compounds, 12% hits; further: nearly all actives have a fitted effect of over 55% in size
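Chicken DT40 Tdp1-/- cells complemented with human TDP1, 400 cells/well, exposed to compounds plus 20 nM camptothecin for at least 48 h at 37 C; viability read as ATP content by CellTiter-Glo luminescence.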
TDP1 cell noCPT: qHTS for Inhibitors of human tyrosyl-DNA phosphodiesterase 1 (TDP1): qHTS in cells in absence of CPT; DT40 Tdp1-/- hTDP1 cells, no CPT, ATP luminescence, 48 h; Potency, µM (highest dose often 46.2 µM), hits mostly inhibitors; 420,000 compounds, 15% hits; AID 686978, 2013; further: nearly all actives have a fitted effect of over 55% in size
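Cells were dispensed at 400 per well, compounds added by pin tool, plates incubated ≥48 hr at 37 °C, then CellTiter-Glo added for 30 min at room temperature before luminescence reading. Line: DT40 Tdp1-/- complemented with hTDP1; camptothecin omitted.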
VP16 counter: VP16 counterscreen qHTS for inhibitors of ROR gamma transcriptional activity; Drosophila S2 Gal4-VP16 UAS-luciferase, luminescence, 20 h; 310,000 compounds, 3.5% hits; Potency, µM (titrated, usually from 53.6 µM), usual class: inhibitors;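 further: Gal4-VP16 expression switched on by copper sulfate through the metallothionein promoter; nearly all actives have a fitted effect of over 50% in size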
RORgamma inh: qHTS for inhibitors of ROR gamma transcriptional activity. Nuclear receptor ROR-gamma (Mus musculus), P51450. Drosophila S2 Gal4-RORgamma UAS-luciferase reporter, 20 h. Potency, µM (doses to about 53.6 µM), actives largely listed as inhibitors. 310,000 compounds, 5.4% hits; further: nearly all actives have a fitted effect of over 60% in size
Target sequence (P51450 whole entry, looked up, the tested form may be a part): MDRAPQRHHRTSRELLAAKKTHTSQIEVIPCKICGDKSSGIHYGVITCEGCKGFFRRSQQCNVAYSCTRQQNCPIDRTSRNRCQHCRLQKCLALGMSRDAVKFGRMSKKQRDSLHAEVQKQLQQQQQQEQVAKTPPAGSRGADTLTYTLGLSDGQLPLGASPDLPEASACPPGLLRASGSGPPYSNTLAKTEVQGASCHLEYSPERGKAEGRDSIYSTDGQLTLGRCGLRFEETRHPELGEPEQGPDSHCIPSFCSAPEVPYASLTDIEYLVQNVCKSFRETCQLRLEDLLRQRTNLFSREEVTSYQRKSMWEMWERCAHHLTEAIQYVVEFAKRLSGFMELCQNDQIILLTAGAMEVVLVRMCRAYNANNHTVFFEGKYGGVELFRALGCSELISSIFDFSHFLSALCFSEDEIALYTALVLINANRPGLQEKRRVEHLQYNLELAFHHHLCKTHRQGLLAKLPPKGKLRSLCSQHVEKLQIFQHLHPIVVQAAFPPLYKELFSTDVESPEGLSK
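Compounds are pin-transferred onto Drosophila Schneider cells expressing a copper-inducible Gal4–ROR gamma transactivation domain fusion. After 1 hr, copper sulfate is added to 700 uM final; luciferase is read 20 hr later.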
LDHA inh: qHTS assay for inhibitors of human lactate dehydrogenase. L-lactate dehydrogenase A chain (Homo sapiens), P00338. purified LDHA, NADH/diaphorase-resazurin fluorescence; active compounds read low. activity change, % (values are at about 110 or 230 µM). 480,000 compounds, 0.15% hits. AID 1347041, 2019; in the data active means activity change below about -30%; inconclusive means mostly about -25% to -30%
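Human LDH5 at 2 nM final in Tris HCl pH 7.4 with 0.06 mM NADH and 0.2 mM pyruvate, reacted 5 minutes at room temperature. Remaining NADH coupled via diaphorase/resazurin; resorufin fluorescence read at 0 and 20 minutes, normalized to enzyme-free and DMSO wells.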
Hits are given with their value; – = inactive; ? = inconclusive; · = no result given; [ ] = dose if it differs, or a comment. Hits are enriched below; roughly 18% of the tested compounds scored in any of these assays. Unless noted, the call rests on the fitted dose curve; in most records, active means well fitted curve in the direction sought with a large enough effect; inconclusive means small, poorly fitted or top-dose-only effect, or another doubt; inactive means no such curve, though single readings can be large; an effect the other way counts as inactive or inconclusive.

SMILES | IL1B secr inh | TDP1 cell CPT | TDP1 cell noCPT | VP16 counter | RORgamma inh | LDHA inh
Cc1cc(C)cc(NC(=O)CSc2nc(-c3ccccc3)c3cc(F)ccc3n2)c1 | · | 18µM | 18µM | · | · | –
CC(NC(=O)c1nccnc1N)c1ccc(F)cc1 (configuration not stated) | · | · | · | · | · | –
CCc1nc2sc3c(c2c(=S)[nH]1)CC(C)(C)OC3 | – | ? | ? | 6.31µM | 2µM | –
O=C(N/N=C/c1ccccc1C(=O)O)c1ccc(COc2cccc3cccnc23)cc1 | – | – | – | – | – | –
CC(C)(C)c1cc(Br)c(O)c(N=Nc2ccc(S(=O)(=O)N3CCOCC3)cc2)c1 | ? | ? | ? | ? | 6.31µM | –
CCOC(=O)C1=NN(c2ccc(C)cc2)C2(S1)SC(C(C)=O)=C(C)N2c1ccccc1 (configuration not stated) | – | ? | 21µM | – | – | –
Brc1ccc(-c2ccc(CNCc3ccccn3)o2)cc1 | – | ? | ? | ? | ? | –
CSc1ccc(/C=C/C(=O)c2ccc(NC(=O)c3ccccc3)cc2)cc1 | · | · | · | · | · | –
CCCC(=O)Nc1ccc(NC(=S)NC(=O)c2cccs2)cc1 | – | – | – | ? | ? | –
O=C(CCN1CCCCC1)c1ccc2c(c1)OCO2 | – | 7.3µM | 10µM | 13µM | 3.2µM | –
O=C(NCCc1ccccc1)c1cc(Sc2cccc(Cl)c2)nc2ccccc12 | · | ? | 16µM | · | · | –
CCCc1cc(C(=O)Nc2c(C)nn(Cc3ccc(Cl)c(Cl)c3)c2C)no1 | · | 13µM | 26µM | · | · | –
CC(O)(c1ccc(F)c(F)c1)c1nc(-c2ccc(F)c(Cl)c2)cs1 (configuration not stated) | – | ? | ? | · | · | –
CCNC(=O)C1(C)CCCN1Cc1cccc(C(F)(F)F)c1 (configuration not stated) | – | 18µM | 18µM | · | · | –
CCOC(=O)C1CCCN(c2c(C(=O)c3ccc(OCC)cc3)cnc3ccccc23)C1 (configuration not stated) | · | 18.4µM | ? | · | · | –
Cc1ccc2nc(CCl)[n+]([O-])c(-c3ccccc3)c2c1 | ? | 25.9µM | 16.4µM | – | ? | –
CC(Oc1ccc(Cl)cc1C(N)=O)C(=O)N1CCc2ccccc21 (configuration not stated) | – | ? | ? | · | · | –
Cc1cc2cc(CNC(=S)Nc3ccc(OC(F)F)cc3)ccc2[nH]1 | – | ? | ? | 22µM | 13µM | –
c1coc(CNc2nc(-c3cccs3)nc3ccccc23)c1 | · | · | · | · | · | –
O=C(COC(=O)C12CC3CC(CC(Cl)(C3)C1)C2)Nc1ccc(Cl)cc1[N+](=O)[O-] | · | · | · | · | · | –
CCOC(=O)C1=C(CC)Nc2ccccc2N=C1NC(=O)c1cc(C)on1 | – | – | ? | · | · | –
CCOC(=O)C1=C(c2ccccc2)O/C(=C(/C#N)C(F)(F)F)S1 | · | · | · | 15.8µM | 14.1µM | ·
CC(=O)Nc1ccc(/C=C/C(=O)c2ccc(-n3nncc3-c3ccccc3)cc2)cc1 | · | 5.6µM | 10µM | · | · | –
Cc1cccc(OCC(=O)Nc2ccc3nc(Nc4cccc(Cl)c4)cc(C)c3c2)c1 | · | ? | ? | · | · | –
CN1/C(=C\C(=O)C[n+]2cccc(C(N)=O)c2)C(C)(C)c2ccccc21 | – | – | – | – | – | –
SMILES | IL1B secr inh | TDP1 cell CPT | TDP1 cell noCPT | VP16 counter | RORgamma inh | LDHA inh
O=C(CCc1ccccc1)Nc1ccncc1 | – | – | – | – | – | –
O=C1NCCCC1C(=O)N/N=C/c1cc([N+](=O)[O-])ccc1O (configuration not stated) | – | – | ? | – | – | –
Cc1ccc(S(=O)(=O)N2CCCC(c3nc(-c4ccc(C)o4)no3)C2)cc1 (configuration not stated) | -73.1 | – | – | – | – | –
COCC(=O)Nc1cc(C(=O)N2CCC(c3ccccc3)CC2)cc2nc(-c3ccccc3)n(C)c12 | · | 16µM | ? | · | · | ·
Cn1c(=O)[nH]c(=O)c2c1nc(N1CCCC1)n2CC(O)COc1ccccc1 (configuration not stated) | – | – | – | – | – | –
Clc1ccc(C[n+]2cc(-c3ccccc3)n3c2CCCCC3)c(Cl)c1 | -91 | 0.46µM | 0.26µM | 13µM | ? | –
Cc1nnc(NC(=O)c2ccc(S(=O)(=O)N(C)Cc3ccccc3)cc2)o1 | – | ? | 23µM | 0.56µM | 0.2µM | –
CCc1cc(=O)n(CC(=O)N2CCCCC2CC)c(-c2ccccc2)n1 (configuration not stated) | · | · | · | · | · | –
c1csc(-c2nc(-c3ccc4c(c3)OCCCO4)cs2)c1 | · | · | · | · | · | –
Cc1ccc2cc(CN(Cc3ccccc3)C(=O)c3ccco3)c(=O)[nH]c2c1 | · | · | · | · | · | –
CC(C)CNC(=O)c1cc([N+](=O)[O-])ccc1N1CCCCC1 | – | ? | 23.1µM | – | – | –
CC(=O)Nc1ccc(/C=C(\C#N)C(=O)NCc2ccccc2)cc1 | -67.8 | – | ? | – | – | –
COCC1CCCCN1C(=O)c1ccc2nc(Cc3ccc(OC)c(OC)c3)oc2c1 (configuration not stated) | – | 12µM | ? | – | ? | –
O=C(CNC(=O)c1ccco1)Nc1ccc(F)cc1 | – | ? | ? | – | – | –
CC(C)OC(=O)c1ccn[nH]1 | · | · | · | · | · | –
Cc1cc(C(=O)COc2ccc(C#N)cc2)c(C)n1CC1CCCO1 (configuration not stated) | – | 29µM | 13µM | · | · | –
Cc1ccc(OCC(O)CNCc2ccccc2)cc1C (configuration not stated) | ? | ? | ? | – | – | –
CCOc1ccc(NC(=O)Cn2ncn3nc(-c4cc(C)ccc4C)cc3c2=O)cc1 | · | · | · | · | · | –
Cc1ccc2c(c1)C1CC(c3ccccc3Cl)=NN1C1(CCN(C)CC1)O2 (configuration not stated) | · | · | · | · | · | –
NC(=O)C1CCN(C(=O)COc2ccc(S(=O)(=O)NC3CCCC3)cc2)CC1 | – | – | – | – | – | –
Oc1ccccc1OCCOCCOCCOc1ccccc1O | · | · | · | · | · | –
Cc1c(-c2ccccc2)oc2c(C(=O)OCC(=O)NC(=O)NCCC(C)C)cccc2c1=O | · | · | · | · | · | –
CCOC(=O)N1N=C(c2ccc(OC)cc2)CC1(O)C(F)(F)F (configuration not stated) | – | – | – | ? | ? | –
CC(=O)c1ccc(NS(=O)(=O)c2cc3c(cc2C)N(C)CCO3)cc1 | – | 10.3µM | ? | – | ? | –
Cc1ccc2nc(SCC(=O)c3ccc(O)cc3O)[nH]c2c1 | – | – | ? | 3.2µM | – | –
CC(C)(C)NC(=O)Nc1ccc(Cn2cc(C(F)(F)F)ccc2=O)cc1 | – | 20.6µM | ? | – | – | –
Cc1c(C(=O)COC(C)(C)C)[nH]c2ccccc12 | – | 20.6µM | ? | – | – | –
